Sampled rows, rich in hits. Any-hit rate of the full collection: about 2.2%.
GASC-1 inh = inhibitors of GASC-1 histone demethylase, primary screen, biochemical, fluorescence, DELFIA europium; Lysine-specific demethylase 4C (Homo sapiens), Q9H3R0; GST-JMJD2C(1-420) H3K9me3 demethylation; inhibition, % at 2.35 µM; 330,000 tested, 0.069% active; AID 2099, 2009;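 active = more than half of a compound's replicate wells show inhibition beyond 50%, single wells judged on their own value; inconclusive = some, but no more than half, of replicates pass 50% inhibition; inactive = no replicate passes 50% inhibition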;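 also: signal counts dimethyl H3K9 product captured on neutravidin plate; 0% = median of DMSO wells and 100% = 0.3 times that DMSO median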
pCIP destab = p/CIP-EGFP fusion destabilizers, primary screen, fluorescence, F442A cells; AID 1984, 2009; 16 h; Q05BA5; 290,000 tested, 0.01% active; decrease of EGFP signal, % at 10 µM;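 active = EGFP signal decrease of at least 30% at 10 µM or well 3 SD below plate mean, unless failing retest; inactive = the rest, including hits failing retest or dose response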
SUMO Mot1 rescue = yeast Mot1-301 growth rescue at high temperature, primary screen, SUMOylation pathway inhibitor project, S. cerevisiae, ATP luminescence, 38.5C | S. cerevisiae Mot1-301 growth rescue; percent above DMSO median, 100 means doubled | growth rescue, % at 18.8 µM | 320,000 tested, 1% active;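 active = every valid replicate shows activation above 250% relative to neutral control wells; inactive = the rest, any valid replicate at or below 250%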;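 also: OY570 slx delta 5 strain wells were the positive control but not used for scaling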
PHOSPHO1 inh = PubChem AID 1565; Phosphoethanolamine/phosphocholine phosphatase (Homo sapiens), Q8TCT1; recombinant PHOSPHO1, absorbance phosphatase assay; inhibition, % at 13.3 µM; 290,000 tested, 1.1% active; in the data active = inhibition above about 60%
Target sequence (Q8TCT1 whole entry, looked up): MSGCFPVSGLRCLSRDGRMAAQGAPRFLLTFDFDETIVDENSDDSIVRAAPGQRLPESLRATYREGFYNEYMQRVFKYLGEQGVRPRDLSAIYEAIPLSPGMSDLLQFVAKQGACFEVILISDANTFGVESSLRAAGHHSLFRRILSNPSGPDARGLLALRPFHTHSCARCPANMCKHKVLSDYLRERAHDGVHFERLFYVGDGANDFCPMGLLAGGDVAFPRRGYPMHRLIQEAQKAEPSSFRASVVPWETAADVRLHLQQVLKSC
HDAC3 inh = HDAC3 deacetylase inhibitors, primary screen, biochemical, fluorescence, cell-free homogeneous | recombinant HDAC3, fluorogenic peptide/trypsin coupled | Histone deacetylase 3 (Homo sapiens), O15379 | inhibition, % at 8.3 µM | 320,000 tested, 0.15% active; in the data active = inhibition above about 26%, passing the limit was not always enough; inconclusive = no clear call, values can overlap the other calls
PvdQ acylase = P. aeruginosa PvdQ acylase inhibitors, primary screen, biochemical, fluorescence, plate reader and imaging, single point; purified PvdQ acylase; inhibition, % at 10 µM; 340,000 tested, 0.063% active; AID 488965, 2010; in the data active = inhibition above about 30%, passing the limit was not always enough; inconclusive = no clear call, values can overlap the other calls;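 also: 0% = vehicle neutral wells and 100% = reference inhibitor wells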
* marks the source's active call; other numbers are inactive results; i = inactive; ? = inconclusive; · = not tested or not shown.

SMILES	GASC-1 inh	pCIP destab	SUMO Mot1 rescue	PHOSPHO1 inh	HDAC3 inh	PvdQ acylase
CC(OC(=O)c1ccc(-c2ccc(O)cc2)cc1)C(=O)NC1CCCCC1C (centres undefined)	3	·	750*	·	3	-5
COc1ccccc1N(CC(=O)N1CCOCC1)S(C)(=O)=O	-1	-7	2	34	-6	-13
Cc1ccc2nc(SCC(=O)c3c(N)n(C)c(=O)n(C)c3=O)[nH]c2c1	-22	10	·	-114	8	-18
Nc1c(C(=O)NC2CC2)sc2nc3c(c(-c4ccco4)c12)CC/C3=C/c1ccco1	40	0	-3	81*	2	-8
CCOC(=O)C1CCN(C(=O)c2c(-c3ccccc3)noc2C)CC1	-11	-11	765*	41	-14	9
COc1ccc(-c2cc(C(F)(F)F)n3nc(C(=O)Nc4c(C)n(C)n(-c5ccccc5)c4=O)cc3n2)cc1	·	-15	·	-17	·	-6
CCOC(=O)CSc1ccc(S(=O)(=O)N2CCCCC2)cc1[N+](=O)[O-]	-2	-19	-10	-8	6	-5
CCOC(=O)C1(CCCc2ccccc2)CCN(C(=O)CCc2cnn(C)c2)CC1	-12	-2	300	-6	-2	-5
CCn1c(=O)c2c3c(sc2n2c(=S)[nH]nc12)CCC3	-1	-2	-8	102*	-1	4
O=[N+]([O-])c1cccc(C(=S)N2CCN(c3ccccc3F)CC2)c1	-13	0	-19	43	-2	8
CCCCNC1=CC(=O)C(=O)c2ccccc21	-3	-12	·	60*	-7	-6
CC1CN(Cc2c(O)ccc3c(=O)c(-c4ccccc4)coc23)CC(C)O1 (centres undefined)	-3	5	48	28	-28	2
Oc1ccc(Cl)cc1-c1cc(-c2ccccc2)n[nH]1	-3	2	343*	-10	4	-3
CCOC(=O)C1=C(CC)OC(N)=C(C#N)C1c1ccc(OC)c(OC)c1OC (centres undefined)	-6	-11	1	-10	0	-11
COc1cccc(C(=O)Nc2cc(-c3cn4cccnc4n3)ccc2C)c1	-4	3	-3	-79	-128	-8
Cc1cccc(NC(=O)c2ccc(F)c(S(=O)(=O)N3CCC4(CC3)OCCO4)c2)c1	-5	-10	-27	65*	1	-13
C=CCC[C@H](Cc1ccc(F)cc1)C(=O)OC[C@H](Cc1c[nH]c2ccccc12)NC(=O)[C@H](CC=C)CC(=O)N(CCO)Cc1ccccc1	-1	·	-7	·	47*	-7
CC(O)/C=C/c1cccc[n+]1C (centres undefined)	-7	-11	-29	84*	15	7
Cc1ccccc1OCC(=O)N/N=C/c1ccco1	30	-5	617	37	-1	2
CC(NC(=O)c1cnccn1)c1ccc(S(N)(=O)=O)cc1 (centres undefined)	1	-6	-17	-1	·	-12
CNC(=O)c1cccc(NC(=O)c2ccccc2OCc2ccccc2)c1	-5	4	24	24	-3	-6
CCN1C(=O)/C(=C/c2ccc(C)s2)NC1=S	-4	-1	0	76*	?	-5
CCOc1ccc(CNC(=O)CCSCc2ccccc2F)cc1OC	6	5	10	-5	3	0
O=c1c2ccccc2nc(N/N=C/c2ccc(O)cc2)n1O	5	-2	3	88*	-3	-25
Nc1cc(OC(=O)c2cccs2)nn1S(=O)(=O)c1ccc(F)cc1	-45	-4	-9	7	70*	-10
SMILES	GASC-1 inh	pCIP destab	SUMO Mot1 rescue	PHOSPHO1 inh	HDAC3 inh	PvdQ acylase
Cc1[nH]c(=S)c(C#N)c(C)c1C(=O)Nc1ccccc1	-6	0	26	95*	19	10
COc1ccc(C=Nc2ccc3[nH]ncc3c2)c(O)c1	15	6	51	-3	-10	-11
COc1ccccc1OCC(=O)N/N=C1/SCC(=O)N1Cc1ccccc1	-1	-4	354*	8	1	-7
COc1ccc(Br)cc1/C=c1\sc2nc(-c3ccco3)nn2c1=O	2	-8	17	-8	0	-1
Brc1ccc(C=Nc2ccc3c(c2)OCCOCCOCCO3)s1	-1	4	23	-2	-1	5
CCCC(C)C(=O)Nc1nc(C)c(-c2csc(Nc3ccccc3OC)n2)s1 (centres undefined)	-1	-2	13	74*	9	-11
O=S(=O)(NC1CCCCC1N1CCN(c2ccc(F)cc2)CC1)c1ccccc1 (centres undefined)	1	-2	-3	42	2	1
O=C(CSc1ncccc1-c1nc2ccccc2[nH]1)N1CCN(c2ccccc2F)CC1	-5	-15	12	88*	-4	-10
O=C(OCc1nnc(-c2ccccc2)o1)c1ccc(Cl)cc1	0	2	-5	-5	0	-14
CCOC(=O)c1sc2ncnc(N3CCN(C)CC3)c2c1C	-5	-5	10	48	-7	8
CCN1CCN(C(=O)C2c3cc(OC)c(OC)cc3C(=O)N(C)C2c2ccc(SC)cc2)CC1 (centres undefined)	29	-15	5	2	28*	-12
FC(F)(F)c1cc(Oc2ccc(Cl)cc2)nc(-c2ccccn2)n1	3	3	284	73*	0	-4
COCCCn1c(=O)c2ccccc2n(Cc2cccc(C)c2)c1=O	0	-6	-1	39	7	-23
COC(=O)c1cccc(N2C(=O)c3ccccc3S2(=O)=O)c1	-2	-8	22	92*	-2	-14
Cc1ccc2c(c1)C(=O)CC1(CCCC1)O2	5	1	78	26	0	-7
COC(=O)/C=C1\NC(=O)C(C)S1 (centres undefined)	21	-7	-4	24	1	-17
O=C(NC1CCCC1)C1CC(=O)N(c2ccccc2)C1 (centres undefined)	-16	-8	356*	-1	-4	-13
CCN(CC(=O)NCC1CCCO1)S(=O)(=O)c1ccc(Cl)cc1 (centres undefined)	50*	-8	6	-7	9	6
COc1ccc(CCNC(=O)Cn2c(=O)n(Cc3ccco3)c(=O)c3ccc(Cl)cc32)cc1OC	-9	0	·	6	·	-8
CC1=NN(C(N)=S)C(=O)C1N=Nc1ccccc1Cl (centres undefined)	4	-17	10	13	-1	6
